Inconclusive results are not listed. Active and inactive are the calls of the source. Calls follow the shape of the dose curve; as a rule, active = well fitted cell-killing curve with a large enough effect; inconclusive = small, poorly fitted or top-dose-only effect, or effect the other way; inactive = flat fitted curve, though single readings scatter.

This assay is described as follows: S16 Schwann cell viability assay (CellTiter-Glo assay) (AID 624031).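 Also: native untransfected S16 rat Schwann cells; nearly all actives have a fitted effect of over 70% in size.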 The settings on record: S16 rat Schwann cells viability, 24 h; series mostly up to 57.5 µM. An outline of the steps:
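Rat S16 Schwann cells without reporter constructs received compound or DMSO for 24 h at 37 °C under 5% CO2. Cellular ATP was then quantified by CellTiter-Glo luminescence, with vehicle wells defined as 0% activity and cell-free wells as reference.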
(In general: Cellular ATP, detected with luciferase, serves as a proxy for viable cell number.)
Turning to `CN1CC(=O)N2C(Cc3c([nH]c4ccccc34)[C@H]2c2ccc3c(c2)OCO3)C1=O` (some centres undefined), the result was inactive.
`N#Cc1c(N(CC(=O)O)CC(=O)O)sc(C(=O)O)c1CC(=O)O`: the compound was called inactive.
Under `CC(C)CN(C[C@@H](O)[C@H](Cc1ccccc1)NC(=O)O[C@H]1CO[C@H]2OCC[C@H]21)S(=O)(=O)c1ccc(N)cc1` stands “inactive”; under `NS(=O)(=O)c1cc(Cl)c(Cl)c(S(N)(=O)=O)c1`, “inactive”; under `O=C1C(CCC(O)c2ccc(F)cc2)C(c2ccc(O)cc2)N1c1ccc(F)cc1` (centres undefined), “inactive”.
As to `CS(=O)(=O)c1ccc(C2=C(c3ccccc3)C(=O)OC2)cc1`, the call was inactive.
As to `O=C(O)c1nc(=O)[nH]c(=O)[nH]1`, the compound was called inactive.
Regarding `N#CC(c1ccc(Cl)cc1)c1c(Cl)cc(-n2ncc(=O)[nH]c2=O)cc1Cl` (centres undefined), the outcome was inactive.
Take `COc1ccnc(CS(=O)c2nc3ccc(OC(F)F)cc3[nH]2)c1OC` (centres undefined): the compound was classed as inactive.
In the case of `Clc1ccc(COC(Cn2ccnc2)c2ccc(Cl)cc2Cl)c(Cl)c1` (centres undefined), the result was inactive.
Consider `NCC1CCC(C(=O)O)CC1` (centres undefined), for which the outcome was inactive.
In the case of `COc1cc2c(cc1OC)CC(=O)N(CCCN(C)C[C@H]1Cc3cc(OC)c(OC)cc31)CC2`, the result was inactive.
Take `CN1CCN2c3ncccc3Cc3ccccc3C2C1` (centres undefined): the result was inactive.
Regarding `Cc1cc2nc3c(=O)[nH]c(=O)nc-3n(CC(O)C(O)C(O)CO)c2cc1C` (centres undefined), the outcome was inactive.

Source of the values: PubChem BioAssay (NCATS).
